Experimental data taken from ChEMBL document CHEMBL3988442, “University of Dundee, Small-Polar-MMV Screening Library” (2021).
Among all 48,000 compounds or so, about 13,000 (27%) showed an effect of 50% or more. The list shows a part of the results.

These compounds were tested on Wolbachia pipientis (assay: Anti-Wolbachia Cell-Based Screen). Conditions: 5 µM.
Format: functional
Set-up: scale not given: in the data most compounds retested in dose-response had high values

Row | Compound | Percent Effect [%]
1 | CCN1CC2(CCN(C(=O)C(C)Oc3ccc(F)cc3F)CC2)OC1=O (configuration not stated) | -0.4228
2 | COc1ccccc1CN(Cc1nc2c(cnn2C)c(=O)[nH]1)C1CC1 | 17.98
3 | COc1ccc(NC(=O)N2CCCCC2c2ncc[nH]2)cc1 (configuration not stated) | 18.67
4 | COCCN1CCN(C(=O)C[C@@H]2C[C@@H](C(C)C)[C@H](CO)C=C2C)CC1 | -1.318
5 | Oc1nc(N2CCOCC2)nc2c1CCN(Cc1ccccc1)CC2 | 129.9
6 | CCN(C(c1cccnc1)c1cc(C)cc(C)c1)S(C)(=O)=O (configuration not stated) | 1.72
7 | COc1ccc(F)c(-c2cc(NCCO)nc(N)n2)c1 | -1.904
8 | CCC(C)(C)NC(=O)Nc1nnc(-c2ccccn2)s1 | -10.26
9 | COc1cc(C(C)=O)ccc1SCC(=O)Nc1cccc(C)n1 | 6.413
10 | COCCN1CCc2ncnc(N(C)C)c2CC1 | 110.9
11 | O=C(Nc1nncs1)NC1CCOc2ccccc21 (configuration not stated) | 13.17
12 | Cc1ccc(C(=O)N2C[C@@H]3CC[C@H](C2)N(CC2CCC2)C3)s1 | -1.222
13 | OCC1CCN(Cc2cc3c(cc2Br)OCCO3)CC1 | -6.909
14 | CC(C)OCCCNC(=O)CS(=O)(=O)Cc1ccc(Cl)c(Cl)c1 | -2.776
15 | Clc1ccc2nc(N3CCC(NCCCC4CCOC4)CC3)sc2c1 (configuration not stated) | 5.411
16 | O=C(NCc1nc(C2CCCCC2)no1)C1CC(=O)N(C2CCCC2)C1 (configuration not stated) | -9.19
17 | CCOc1ccc(C(=O)N2CCCC(n3ccnc3C)C2)cc1OC (configuration not stated) | 91.57
18 | CC(C)C(Sc1nnnn1C1CC1)C(=O)NCc1cccnc1 (configuration not stated) | 0.8079
19 | O=C(Cc1cccc2cccnc12)N1CCCN(c2cccnn2)CC1 | -1.609
20 | Cn1ccnc1CN1CCc2onc(COCC3CC3)c2C1.O=C(O)C(F)(F)F | 94.95
21 | COCCNC(=O)C[C@@H]1COC[C@H]2CN(C(=O)c3cnccn3)C[C@@H]12 | -3.747
22 | O=C(O)C(F)(F)F.c1nc(COCC2CC2)c2n1CCCN(CC1CC1)C2 | -4.563

Row | Compound | Percent Effect [%]
23 | Cc1ccc(N2CCN(C(=O)CN3C[C@@H]4CC[C@H]3C4)CC2=O)cc1 | 111.2
24 | COC(=O)c1ccc(N2CCC(C(O)c3ccccc3)CC2)nn1 (configuration not stated) | -10.77
25 | CN1Cc2ccccc2CC2(CCN(c3ncccn3)CC2)C1=O | -6.777
26 | O=C(CCS(=O)(=O)c1ccccc1)NCCCn1cccn1 | 91.43
27 | Cc1cccnc1CNCC1(O)CCCN(CC2CCCCC2)C1=O (configuration not stated) | -7.545
28 | Cc1cnn(C2CCCN(C(=O)c3ccc(O)nc3)C2)c1 (configuration not stated) | 123.6
29 | FC(F)(F)C1CN(c2nc(-c3ccccc3)no2)CCO1 (configuration not stated) | 1.85
30 | CC(C(=O)N1CCN(c2ccc(F)cc2)CC1)n1ccnc1 (configuration not stated) | 2.016
31 | Cc1ccc(CN(CCCN(C)C)Cc2cnc(N(C)C)nc2)o1.O=C(O)CC(O)(CC(=O)O)C(=O)O | 115.6
32 | Cc1cccc(C(C(=O)N(C)Cc2cc(C)no2)N(C)C)c1 (configuration not stated) | -11.12
33 | O=C(O)C(F)(F)F.O=C(O)C(F)(F)F.c1cnn(CCCO[C@@H]2CN(C3CCOCC3)[C@@H]3CCCO[C@@H]32)c1 | 99.23
34 | COCCNC(=O)CCNC(=O)c1ccc(N2CCC(C)=N2)cc1 | -2.111
35 | Cc1ccsc1CN1CCCC(CNC(=O)c2ccc(N)nc2)C1 (configuration not stated) | 1.774
36 | CN1CCN(CCCOc2ccccc2CN2C[C@H]3CC[C@H]2C3)CC1 | -24.99
37 | CCN1CC2(CCC1=O)CCN(C(=O)C(O)c1cccc(Cl)c1)CC2 (configuration not stated) | -4.5
38 | Cc1cc(C)n(CC2CN(CC(=O)Nc3ccncc3)CCO2)n1 (configuration not stated) | 89.28
39 | O=C(CC(F)(F)F)N1C[C@H]2CC[C@@H]1CN(Cc1ccccc1)C2 | -26.8
40 | CCOc1ccnc(NCc2nc(C)cc(C(F)(F)F)n2)n1 | -1.038
41 | Cc1csc(N2CCCN(C(=O)c3c(C)oc(C)c3C)CC2)n1 | 12.08
42 | Cc1ccc(C(=O)N2CC(C(N)=O)O[C@H](C)C2)c(F)c1 (some centres not stated) | -9.152
43 | O=C(O)[C@]12CCCN(Cc3ccncc3)[C@@H]1CCN(c1cnccn1)C2 | 15.13
44 | Cc1cccc(CN2CCc3[nH]nc(C(=O)N4CCOCC4)c3C2)n1 | 9.618

Row | Compound | Percent Effect [%]
45 | CC(C)N1CC2(CCC1=O)CCN(C(=O)c1cccc(F)c1F)CC2 | -11.17
46 | CCc1ccc2c(c1)C(CCNC(=O)CCc1ccsc1)C(=O)N2 (configuration not stated) | 24.64
47 | CCN(CC)C(=O)CNC(=O)c1cnc(-c2ccccc2)nc1 | 0.8892
48 | O=c1n(CCNCc2cccc3ccccc23)nc2ccccn12 | 89.88
49 | COc1ccccc1-c1ncc(CN2C[C@H](O)[C@@H](N3CCCC3)C2)s1 | 6.619
50 | CC(NCCn1cccn1)c1ccc(F)cc1F (configuration not stated) | 14.02
51 | N#Cc1c(SCCN2CCCCC2)sc2c(O)cc(O)nc12 | 98.27
52 | O=C(O)C(F)(F)F.O=C(c1cnccn1)N1CC[C@@H]2CO[C@@H](CN3CCCC3)[C@@H]2C1 | -10.73
53 | CN(Cc1cccnc1)[C@@H]1CN(Cc2ccccn2)[C@@H]2CCCO[C@H]12 | 150.6
54 | O=C(O)C(F)(F)F.O=C(O)C(F)(F)F.O=C(O)c1cc2c(nc1N1CCOCC1)CCN(C1CCOC1)CC2 (configuration not stated) | -7.215
55 | Nc1ccnn1C1CCN(Cc2ccccc2)C1 (configuration not stated) | -4.351
56 | O=C(O)C(F)(F)F.O=C(c1ncccn1)N1CC[C@H]2OCC[C@@]2(COc2ccccn2)C1 | -10.25
57 | Fc1ccc(OC2CCN(CCn3cncn3)CC2)cc1 | 1.97
58 | Cc1nc(N)sc1C(=O)N[C@H]1CN(CCO)C[C@@H]1C1CC1 | 15.87
59 | CN(C)CC(=O)N1CCOCC2(C1)CN(c1ccccc1)C(=O)CO2 (configuration not stated) | -12.92
60 | CCOc1ccc(Cl)c(C(=O)NC(Cc2ccccc2)C(N)=O)n1 (configuration not stated) | -4.15
61 | O=C(C1CCCC1)N1CCN(Cc2ccncc2)[C@@H]2CS(=O)(=O)C[C@@H]21 | -3.8
62 | Cc1nc(NC(=O)N2CCCC(C(F)(F)F)C2)nn1C (configuration not stated) | -33.51
63 | CS(=O)(=O)N1CCN(C(=O)c2cnn3c2OCCC3)CC1 | 124.7
64 | Cc1ncccc1Oc1nccnc1C1CCN(S(C)(=O)=O)CC1 | 120.9
65 | NS(=O)(=O)c1cc(C(=O)N2CCCCC2)cs1 | 6.219
66 | CN(C)C(=O)C1CCC2(CCN(Cc3cnn(C)c3)CC2)C1.O=C(O)C(F)(F)F (configuration not stated) | -4.25

Row | Compound | Percent Effect [%]
67 | CNC(=O)NC(=O)C(C)N1CCC(c2c[nH]c3ccc(OC)cc23)CC1 (configuration not stated) | 1.858
68 | Cc1noc(C)c1CN(C)C(=O)NC(C)Cc1ccco1 (configuration not stated) | 8.322
69 | Cn1cnc2cc(C(=O)NS(=O)(=O)c3ccc(F)cc3)ccc21 | -13.37
70 | CCc1nc(C2CCCN2C(=O)c2ccc3c(c2)nnn3CC)no1 (configuration not stated) | -4.092
71 | CCCS(=O)(=O)N1CCn2cc(CNc3ccccn3)nc2C1.O=C(O)C(F)(F)F | -1.498
72 | CCn1c(C)nnc1CN(C)C1CCN(Cc2ccon2)C1 (configuration not stated) | 7.959
73 | CN1CC(=O)N(C2CCC2)Cc2c(NC3CCNCC3)ncnc21 | 107.9
74 | Cc1ncc(CN(C)C(=O)c2ccc3c(c2O)OC(C)(C)C3)s1 | -9.378
75 | Cc1ccsc1C(=O)NCCCn1nc2ccccn2c1=O | -12.31
76 | O=C(Cn1cncn1)NCC1(O)CCCc2ccccc21 (configuration not stated) | 1.206
77 | O=C(NCc1ccccc1CO)C1COc2ccccc21 (configuration not stated) | -7.77
78 | Cc1nc(O)cc(C2CCCN2CCO)n1 (configuration not stated) | 112.5
79 | NC(=O)c1csc(N2CCN(Cc3cccc4nsnc34)CC2)n1 | -1.05
80 | O=S1(=O)CCC(S(=O)(=O)c2cccc(S(=O)(=O)N3CCOCC3)c2)C1 (configuration not stated) | 94.82
81 | Fc1cccc(-c2nc(CN3CCCCC3Cn3cncn3)co2)c1 (configuration not stated) | -6.024
82 | CCC(Nc1ncccn1)c1ccc(OC)cc1 (configuration not stated) | 2.346
83 | CC(C)N1CCCC1c1csc(N)n1 (configuration not stated) | 125.7
84 | O=C(CC1CC1)N1CCC2(CC1)CN(Cc1cccnc1)C(=O)CO2.O=C(O)C(F)(F)F | 85.91
85 | CCn1ncc2c1CCCC2NCc1ccc(C)s1 (configuration not stated) | -6.275
86 | CC(=O)N1CCC2(CC1)CNc1c(F)cccc12.Cl | 98.89
87 | Cc1ccc(CNCC2CCCN2c2cccnn2)s1 (configuration not stated) | 110.2
88 | Cn1ccnc1CN1CCC2(CC1)Cc1ccccc1CNC2=O.O=C(O)C(F)(F)F | 103.5

Row | Compound | Percent Effect [%]
89 | CCNC(=O)CN(CC)C(=O)c1cccc(Nc2cnn(C)c2)c1 | -0.2175
90 | CNC(=O)c1ccc(C2CN(C(=O)COC)CCO2)nc1 (configuration not stated) | -5.036
91 | CC(C)Cc1cc(C(=O)NC(C)(C)c2nnc(N)s2)n(C)n1 | -11.71
92 | CCn1nc(CC(C)C)cc1C(=O)N1CCOCC(O)C1 (configuration not stated) | 14.61
93 | CCOCCC(=O)N1CC(=O)Nc2cc(Br)ccc21 | 10.79
94 | Cc1cncc(C2CCCN(C(=O)c3cnco3)C2)n1 (configuration not stated) | 133.2
95 | Cc1cc(N(C)Cc2ncc[nH]2)nc(-c2cccnc2)n1 | -8.057
96 | COc1cccc2sc(N3CCN(C(=O)c4cc(C)on4)CC3)nc12 | 127.7
97 | COc1cccc(CN(C)C(C)c2ccon2)c1OCCn1ccnc1 (configuration not stated) | 6.714
98 | CC(=O)N1CCN([C@@H]2CN(C(=O)c3ccccc3)C[C@H]2O)CC1 | 163.7
99 | Cc1cc(S(=O)(=O)NCC(O)c2sccc2C)ccc1F (configuration not stated) | 4.369
100 | Cc1ccc(CNC(=O)CN2CCN(CCO)CC2)s1 | 0.0165
101 | O=C(O)C(F)(F)F.O=C(c1cscn1)N1C[C@H]2CCCC(OCc3cccnc3)[C@H]2C1 (some centres not stated) | -12.9
102 | COc1ccc(CNCc2ccnc(N3CCOCC3)c2)c(OC)c1 | -1.923
103 | CCN(CC)S(=O)(=O)CCNC(=O)N(C)C(C)c1ccccn1 (configuration not stated) | -1.522
104 | COc1ccccc1CN1CC[C@H]2C[C@@H](C(=O)N3CCCC3)O[C@H]2C1.O=C(O)C(F)(F)F | 2.639
105 | Cc1cc(C)n(CC2CCCCN2CC(=O)Nc2nncs2)n1 (configuration not stated) | -4.796
106 | Cc1ncsc1CN1CC[C@H]2OCC[C@@]2(C(=O)N2CCCC2)C1 | -2.591
107 | CCc1nc(Cn2nc(C3CCNCC3)n(-c3ccccc3)c2=O)cs1 | 10.87
